Each structure is given as a SMILES string.

This assay deals with Plasmodium falciparum NF54 gametocytes. The assay can be described thus: viability index relative to DMSO control (fraction); higher = less gametocyte killing. To be noted: gametocyte stage: Stage I viability index; 12.5 µM; incubation time: 72 h. The method, boiled down: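 In 384-well plates, compound at 12.5 µM was incubated for 72 hr at 37°C under low oxygen with P. falciparum NF54 gametocytes of each stage (I–V) at 0.50% gametocytemia and 1.25% hematocrit in 40 µl of serum-containing medium. Staining used 5 µl of 5 µM MitoTracker Red CMXRos for 20 min, then 5 µl was moved into 40 µl of 500 nM dye in serum-free medium and imaged after 30 min. Dividing the gametocyte particle count by the plate mean of solvent-only wells gave the viability index.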
Turning to `COc1ccc(CCn2c(=N)c(C(=O)NCc3cccnc3)cc3c(=O)n4cccc(C)c4nc32)cc1`, the viability index is 0.076. As for `CCOc1cc2c(cc1OCC)C(c1cc(Cl)ccc1O)NCC2` (centres undefined), the viability index was found to be 0.0411. `CCC(=O)Nc1nnc(Cc2ccc(OC)c(OC)c2)s1`: the viability index was found to be 1.02. For the compound `CC1=C(CC(=O)c2cccc([N+](=O)[O-])c2)C(=O)c2ccccc2C1=O`, the viability index is 0.00612.

As for `Cc1cc(N(C)C)nc(Nc2ccc(NC(=O)Nc3ccccc3)cc2)n1`, the viability index is 0.00262.

For the compound `O=C(Nc1nc(-c2ccccn2)cs1)c1ccccc1Br`, the viability index was 0.0807. Take `FC(F)(F)c1ccc(Nc2nnnc3ccccc23)cc1`: the viability index is 0.604.

`COc1ccc(-c2cc3c(SCC(=O)Nc4cc(C(F)(F)F)ccc4Cl)nccn3n2)cc1` gave a viability index of 1.04. As for `COc1ccc(C(=O)NC(c2ccccc2Cl)c2cc(Cl)c3cccnc3c2O)cc1` (centres undefined), the viability index was found to be 0.11. Then `COc1ccc2c(c1OC)C(=O)N1c3ccccc3N=C(c3ccc(C)cc3)CC21` (centres undefined), with 0.899; and `Cc1ccc(C)c(-c2csc(Nc3ccc(C)c(C)c3)n2)c1`, with 0.856; and `COc1ccc(C2N(C)c3ccccc3N2C)cc1`, with 0.939. Compound `CCOC(=O)C1=C(c2ccccc2)N=c2sc(=Cc3cc(C)n(-c4ccc(F)cc4)c3C)c(=O)n2C1c1cccc(OC)c1OC` (centres undefined) came in with a viability index of 0.806. Then `COc1ccc(C(=O)C2CC2c2ccc(Cl)cc2)cc1` (centres undefined), with 1.01; and `Cc1ccc(CSCc2ccc(C(=O)NC3CC3)o2)cc1`, with 0.678; and `CCOc1ccc2c(c1)CN(Cc1ccc(Cl)cc1)CO2`, with 0.0612.

On to `CCOc1ccccc1NC(=O)CN1CCN(C(=O)c2ccco2)CC1`, for which the viability index worked out at 1.06. Then `COc1cc2cc(C(=O)Nc3ccccc3)c(N)nc2cc1OC`, with 0.0265; and `COc1ccc(C=C2SC(Nc3ccc(F)cc3)=NC2=O)c(OC)c1`, with 0.76. Then `COc1ccc(C(O)(CCC(C)C)C(CN2CCOCC2)c2ccc(Cl)cc2)cc1` (centres undefined), with 1.2; and `COc1ccc(-c2cc3c(nn2)-c2ccccc2C3=O)cc1`, with 0.713; and `CCOc1cc(Cl)c(C(C)NC(=O)c2ccccc2)cc1OCC` (centres undefined), with 0.728. For `O=C1C2=C(Nc3ccccc3SC2c2ccccc2)c2ccccc21` (centres undefined) the value was 0.678; for `COc1ccccc1CNC(=O)C1c2ccccc2C(=O)N(CC(C)C)C1c1cccs1` (centres undefined), 0.951. In turn, `O=C(CCc1ccccc1)c1ccccc1OCC(O)CN1CCCCC1` (centres undefined) gave a viability index of 0.00787.

Turning to `CCCCCCn1c(=N)n(CC(O)COc2cccc(C)c2)c2ccccc21` (centres undefined), the viability index is 0.0787. For `COc1ccc(-c2nc(NC(=O)CS(=O)(=O)c3ccc(F)cc3)sc2C)cc1` the value was 0.307; for `Oc1c2c(nc3cc(-c4ccccc4)nn13)CCCC2`, 1.07; for `COc1ccc(Nc2cc(C)nc(NCc3ccccc3)n2)cc1`, 0.0594. The compound `Cc1ccc(Nc2nc(NCCO)c3ccccc3n2)cc1C` gave a viability index of 0.0641. Then `O=C(NC1CCCC1)c1ccc(N2CCC(NCc3cccc(C(F)(F)F)c3)CC2)cc1`, with 0.243; and `Cc1sc2ncnc(Sc3nc4ccccc4[nH]3)c2c1C`, with 0.0276. For `Cc1ccc(Nc2nc(N)c3ccccc3n2)cc1Cl` the value was 0.0341; for `Clc1ccc2c(N3CCCC3)ccnc2c1`, 0.241; for `CCc1ccc(CNCC(O)c2ccccc2)cc1` (centres undefined), 0.042. Then `O=C(Nc1ccc(Cl)cc1C(=O)Nc1ccncc1)c1ccc(Cl)cc1Cl`, with 0.139; and `COc1ccc(C(=O)NC(c2ccc(Cl)cc2Cl)c2cc(Cl)c3cccnc3c2O)cc1` (centres undefined), with 0.0262; and `CCCCNCC(O)(c1ccc(Cl)cc1)c1ccc(Cl)cc1`, with 0.00663.

`COc1ccc(C2NCCc3c2[nH]c2ccccc32)cc1CN1CCN(c2ccc(F)cc2)CC1` (centres undefined) came in with a viability index of 0.0297.

Values taken from the supplement of paper PMC4723716.
